# Results filed as inconclusive are left out. Active and inactive are the calls of the source. How the source made its calls: active means hit-call score of the fitted dose curve at least 0.9, where 1 is the maximum; inconclusive means response in the unintended direction; inactive means score below 0.9.
# Target: human Adenosine A1 Receptor (AdoRA1), ADORA1 (gene 134) (UniProt P30542)
# Assay: NVS_GPCR_hAdoRA1: NovaScreen (NVS) G Protein-Coupled Receptor Assay for human Adenosine A1 Receptor (AdoRA1) (AID 2283254)
# Description: NVS_GPCR_hAdoRA1 is a biochemical, single-readout assay that uses extracted gene-proteins from Human cortical membranes in a tissue-based cell-free assay. Measurements were taken 1 hour after chemical dosing in a 96-well plate.NVS_GPCR_hAdoRA1 is one of one assay component(s) measured or calculated from the NVS_GPCR_hAdoRA1 assay. It is designed to make measurements of radioligand binding, a form of binding reporter, as detected with scintillation counting signals by Filter-based radiodetection technology.Data from the assay component NVS_GPCR_hAdoRA1 was analyzed into 1 assay endpoint. This assay endpoint, NVS_GPCR_hAdoRA1, was analyzed in the positive analysis fitting direction relative to DMSO as the negative control and baseline of activity. Using a type of binding reporter, loss-of-signal activity can be used to understand changes in the binding as they relate to the gene ADORA1. Furthermore, this assay endpoint can be referred to as a primary readout, because the performed assay has only produced 1 assay endpoint. To generalize the intended target to other relatable targets, this assay endpoint is annotated to the gpcr intended target family, where the subfamily is rhodopsin-like receptor.
# Binding assays used specific radioligands (tritiated, iodinated) with non-radioactive competitive displacement ligands in agonist or antagonist protocols (as indicated) and various reference compounds and inhibitors to titrate specific binding to receptors and transporters. Most enzyme assays (CYPs, kinases, phosphatases, proteases, HDACs) used recombinant protein and specific substrates (fluorescence mostly, some colorimetric and radioactive) and inhibitors, followed by a biochemical separation of substrate and product. All assays for the biochemical HTS were initially run in duplicate at a single concentration (10 uM for CYP450 assays and 25 uM for all others). […] Each assay was run with positive and negative controls, and concurrent controls on every plate. […]
# Sequence of human Adenosine A1 Receptor (AdoRA1), ADORA1 (gene 134) (P30542 whole entry, looked up): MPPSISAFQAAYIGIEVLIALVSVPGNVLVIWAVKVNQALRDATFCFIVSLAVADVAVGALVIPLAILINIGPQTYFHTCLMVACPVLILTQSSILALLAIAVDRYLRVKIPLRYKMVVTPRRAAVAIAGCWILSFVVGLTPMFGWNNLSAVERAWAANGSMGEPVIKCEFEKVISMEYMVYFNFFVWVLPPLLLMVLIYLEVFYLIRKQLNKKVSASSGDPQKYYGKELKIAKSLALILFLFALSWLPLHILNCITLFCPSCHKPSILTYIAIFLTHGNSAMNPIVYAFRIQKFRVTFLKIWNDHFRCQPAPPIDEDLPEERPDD
Compound,outcome,AC50
Oc1ccc(/C=C/c2cc(O)cc(O)c2)cc1,inactive,
Nc1nc(N)nc(-c2ccccc2)n1,,6.11 µM (active)
CCCCCCCCCCCCCc1ccccc1,inactive,

# Target: human Adenosine A2a Receptor (AdoRA2a), ADORA2A (gene 135) (UniProt P29274)
# Sequence (P29274 whole entry, looked up): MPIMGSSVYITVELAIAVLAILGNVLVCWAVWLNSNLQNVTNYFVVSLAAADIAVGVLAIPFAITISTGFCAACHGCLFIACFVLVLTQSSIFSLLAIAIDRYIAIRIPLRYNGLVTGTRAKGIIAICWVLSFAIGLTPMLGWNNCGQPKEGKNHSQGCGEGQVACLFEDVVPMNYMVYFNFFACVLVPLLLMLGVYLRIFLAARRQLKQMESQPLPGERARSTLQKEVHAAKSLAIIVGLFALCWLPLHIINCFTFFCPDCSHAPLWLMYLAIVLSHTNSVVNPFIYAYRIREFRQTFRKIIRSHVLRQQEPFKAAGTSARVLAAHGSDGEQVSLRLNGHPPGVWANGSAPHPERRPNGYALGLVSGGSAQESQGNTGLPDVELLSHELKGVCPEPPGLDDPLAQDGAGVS
# Assay: NVS_GPCR_hAdoRA2a: NovaScreen (NVS) G Protein-Coupled Receptor Assay for human Adenosine A2a Receptor (AdoRA2a) (AID 2283256)
# Outline: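 HEK293-derived receptor preparation, radioligand displacement, 1.5 h, filtration + scintillation read. Loss of bound signal scored vs DMSO. Single-point 25 uM in duplicate first, then concentration-response for actives.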
Compound,outcome,AC50
c1ccc(-c2nc3ccccc3[nH]2)cc1,inactive,
Cc1c[nH]c(=O)[nH]c1=O,inactive,
Oc1ccc(/C=C/c2cc(O)cc(O)c2)cc1,,17.9 µM (active)
Nc1nc(N)nc(-c2ccccc2)n1,,3.01 µM (active)
Cn1ccnc1,inactive,

# Target: D(1A) dopamine receptor (Homo sapiens) (UniProt P21728)
# Sequence (P21728 whole entry, looked up): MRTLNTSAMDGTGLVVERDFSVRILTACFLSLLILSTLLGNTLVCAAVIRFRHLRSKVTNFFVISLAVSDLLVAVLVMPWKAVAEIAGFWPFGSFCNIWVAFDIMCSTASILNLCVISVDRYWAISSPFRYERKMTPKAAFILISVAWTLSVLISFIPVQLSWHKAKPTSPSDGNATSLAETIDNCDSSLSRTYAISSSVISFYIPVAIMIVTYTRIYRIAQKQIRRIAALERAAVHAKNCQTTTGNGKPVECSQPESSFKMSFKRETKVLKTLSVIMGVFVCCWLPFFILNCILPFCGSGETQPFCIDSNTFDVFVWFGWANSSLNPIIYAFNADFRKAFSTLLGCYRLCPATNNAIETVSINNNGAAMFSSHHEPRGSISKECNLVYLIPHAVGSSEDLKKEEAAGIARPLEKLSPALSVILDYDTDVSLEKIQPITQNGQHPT
# Assay: NVS_GPCR_hDRD1: NovaScreen (NVS) G Protein-Coupled Receptor Assay for human Dopamine Receptor D1 (DRD1) (AID 2283269)
# Outline: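 Extracted HEK293 DRD1 is incubated 1 h with compound and a tritiated or iodinated radioligand, then filtered and counted. Screening runs 25 uM in duplicate with on-plate positive and negative controls.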
Compound,outcome,AC50
CC(C)CCOCc1ccccc1,inactive,
CC/C=C\C/C=C\C/C=C\CCCCCCCC(=O)OC,,14 µM (active)
COC(=O)C=Cc1ccccc1,inactive,
Cc1cc(C)n(CO)n1,inactive,
Oc1ccc(/C=C/c2cc(O)cc(O)c2)cc1,,25 µM (active)
C=C(C)C(=O)OCCCCCCCCCCCC,inactive,
CC(c1cc(C(C)(C)C)cc(C(C)(C)C)c1O)c1cc(C(C)(C)C)cc(C(C)(C)C)c1O,inactive,
Cc1cc(C)c(C=O)c(C)c1,inactive,
CCCCCCCCCCCCCc1ccccc1,inactive,
CCC(C)C(=O)OC (stereo not given),,18.1 µM (active)
[Cl][Sc]([Cl])[Cl],inactive,

# Target: Muscarinic acetylcholine receptor M2 (Homo sapiens) (UniProt P08172)
# Sequence (P08172 whole entry, looked up): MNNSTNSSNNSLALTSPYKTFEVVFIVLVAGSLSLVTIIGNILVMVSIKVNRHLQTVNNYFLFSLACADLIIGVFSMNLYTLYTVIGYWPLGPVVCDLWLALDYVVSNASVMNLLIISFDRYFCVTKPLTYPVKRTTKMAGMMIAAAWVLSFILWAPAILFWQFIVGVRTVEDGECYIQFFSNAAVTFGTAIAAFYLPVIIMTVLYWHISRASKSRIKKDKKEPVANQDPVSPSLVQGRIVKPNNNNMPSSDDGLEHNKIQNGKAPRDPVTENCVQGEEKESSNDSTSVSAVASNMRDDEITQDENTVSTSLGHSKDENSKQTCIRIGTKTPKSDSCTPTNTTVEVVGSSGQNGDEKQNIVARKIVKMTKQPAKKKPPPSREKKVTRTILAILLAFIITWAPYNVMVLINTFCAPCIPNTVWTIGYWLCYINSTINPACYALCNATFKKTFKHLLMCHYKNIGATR
# Assay: NVS_GPCR_hM2: NovaScreen (NVS) G Protein-Coupled Receptor Assay for human Muscarinic, M2 Receptor (AID 2283273)
# Outline: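 CHO-expressed human M2 receptor preparation, competitive displacement of a radioligand read by filter-based scintillation counting after 1 h. Single 25 uM duplicate screen, then concentration-response follow-up of actives; DMSO baseline.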
Compound,outcome,AC50
CCCCCCCCC(CO)CCCCCC (stereo not given),inactive,
Cc1c(O)cccc1O,inactive,
CC(C)[N+](C)(CCOC(=O)C1c2ccccc2Oc2ccccc21)C(C)C,,0.00229 µM (active)

# Target: human Neurokinin, NK2 Receptor, TACR2 (gene 6865) (UniProt P21452)
# Sequence (P21452 whole entry, looked up): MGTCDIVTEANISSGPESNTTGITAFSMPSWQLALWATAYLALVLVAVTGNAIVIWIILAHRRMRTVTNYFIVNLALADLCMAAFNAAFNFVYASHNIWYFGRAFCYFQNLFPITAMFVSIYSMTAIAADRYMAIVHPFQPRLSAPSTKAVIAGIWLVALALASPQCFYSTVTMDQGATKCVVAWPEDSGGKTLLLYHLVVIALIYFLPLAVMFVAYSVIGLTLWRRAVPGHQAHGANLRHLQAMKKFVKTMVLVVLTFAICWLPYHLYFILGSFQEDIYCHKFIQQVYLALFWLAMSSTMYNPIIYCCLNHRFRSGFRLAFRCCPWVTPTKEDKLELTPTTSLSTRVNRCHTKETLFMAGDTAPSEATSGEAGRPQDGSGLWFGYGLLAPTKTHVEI
# Assay: NVS_GPCR_hNK2: NovaScreen (NVS) G Protein-Coupled Receptor Assay for human Neurokinin, NK2 Receptor (AID 2283278);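 further: actives reduce bound radioligand signal relative to DMSO baseline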
# Outline: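 Test chemicals displace a radioligand from receptor prepared from CHO cells in a cell-free format, read after 4 hours by scintillation counting on filters. Screening starts at 25 uM in duplicate, and active chemicals then go to concentration series.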
Compound,AC50,outcome
Oc1ccc(/C=C/c2cc(O)cc(O)c2)cc1,0.835 µM (active),
CCOC(=O)/C=C\C(=O)OCC,,inactive
CC(C)[N+](C)(CCOC(=O)C1c2ccccc2Oc2ccccc21)C(C)C,17.7 µM (active),
c1ccc2sc(SSN3CCOCC3)nc2c1,3.65 µM (active),
[Cl][Sc]([Cl])[Cl],,inactive

# Target: human Thromboxane A2 Receptor (TXA2), TBXA2R (gene 6915) (UniProt P21731)
# Sequence (P21731 whole entry, looked up): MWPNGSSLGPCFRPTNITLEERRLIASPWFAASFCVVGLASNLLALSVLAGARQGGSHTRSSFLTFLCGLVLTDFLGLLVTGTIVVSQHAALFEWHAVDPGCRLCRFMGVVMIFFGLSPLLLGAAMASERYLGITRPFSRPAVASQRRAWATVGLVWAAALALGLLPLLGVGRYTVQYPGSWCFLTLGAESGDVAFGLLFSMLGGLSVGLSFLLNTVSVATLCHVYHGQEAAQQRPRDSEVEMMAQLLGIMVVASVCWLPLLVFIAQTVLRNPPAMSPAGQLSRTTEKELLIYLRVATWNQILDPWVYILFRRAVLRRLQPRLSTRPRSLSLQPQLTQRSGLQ
# Assay: NVS_GPCR_hTXA2: NovaScreen (NVS) G Protein-Coupled Receptor Assay for human Thromboxane A2 Receptor (TXA2) (AID 2283282);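 further: actives reduce bound radioligand signal relative to DMSO baseline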
# Outline: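 Cell-free radioligand binding with human platelet-derived receptor; 1 h after dosing, filter-based scintillation counting, loss of signal vs DMSO. Primary screen in duplicate at 25 uM.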
Compound,outcome,AC50
CCOC(=O)C1=NN(c2ccc(Cl)cc2Cl)C(C)(C(=O)OCC)C1 (stereo not given),inactive,
CC/C=C\C/C=C\C/C=C\CCCCCCCC(=O)OC,,2.66 µM (active)
CC(C)=NNC(N)=S,inactive,
c1ccc(-c2nc3ccccc3[nH]2)cc1,,7.64 µM (active)
CCCCC1C(=O)N(c2ccccc2)N(c2ccccc2)C1=O,inactive,
Oc1c(Cl)cc(Cl)c(Cl)c1Cl,inactive,
Clc1cccnc1,inactive,
CCCCCCC=O,inactive,
Oc1ccc(/C=C/c2cc(O)cc(O)c2)cc1,inactive,
CCC(C)c1ccccc1 (stereo not given),,2.46 µM (active)
CCc1cccc(C)c1N(C(=O)CS(=O)(=O)O)C(C)COC (stereo not given),inactive,
CCOC(=O)/C=C\C(=O)OCC,inactive,
Fc1ccc(Br)cc1,inactive,

# Reference: PubChem BioAssay (EPA / NIEHS)
